Results: PubChem BioAssay AID602292 (National Center for Advancing Translational Sciences (NCATS), 2012)
In all, about 1,300 compounds went through this assay and about 380 (29%) were called active. About 37% were inconclusive and are not listed. The call rests on the fitted dose curve; in most records, active means well fitted inhibition curve with a large enough effect; inconclusive means small, poorly fitted or top-dose-only effect; inactive means flat fitted curve, though single readings scatter. The list shows a part of the results.

molecular target: Thyrotropin receptor (Homo sapiens) (UniProt P16473); assay: qHTS for antagonists of the Thyroid Stimulation Hormone Receptor: Hit Validation in Primary Screen; conditions: TSHR-expressing cells, cAMP antagonist mode; series mostly up to 58 µM; further: nearly all actives have a fitted effect of over 80% in size
Sequence (P16473 whole entry, looked up): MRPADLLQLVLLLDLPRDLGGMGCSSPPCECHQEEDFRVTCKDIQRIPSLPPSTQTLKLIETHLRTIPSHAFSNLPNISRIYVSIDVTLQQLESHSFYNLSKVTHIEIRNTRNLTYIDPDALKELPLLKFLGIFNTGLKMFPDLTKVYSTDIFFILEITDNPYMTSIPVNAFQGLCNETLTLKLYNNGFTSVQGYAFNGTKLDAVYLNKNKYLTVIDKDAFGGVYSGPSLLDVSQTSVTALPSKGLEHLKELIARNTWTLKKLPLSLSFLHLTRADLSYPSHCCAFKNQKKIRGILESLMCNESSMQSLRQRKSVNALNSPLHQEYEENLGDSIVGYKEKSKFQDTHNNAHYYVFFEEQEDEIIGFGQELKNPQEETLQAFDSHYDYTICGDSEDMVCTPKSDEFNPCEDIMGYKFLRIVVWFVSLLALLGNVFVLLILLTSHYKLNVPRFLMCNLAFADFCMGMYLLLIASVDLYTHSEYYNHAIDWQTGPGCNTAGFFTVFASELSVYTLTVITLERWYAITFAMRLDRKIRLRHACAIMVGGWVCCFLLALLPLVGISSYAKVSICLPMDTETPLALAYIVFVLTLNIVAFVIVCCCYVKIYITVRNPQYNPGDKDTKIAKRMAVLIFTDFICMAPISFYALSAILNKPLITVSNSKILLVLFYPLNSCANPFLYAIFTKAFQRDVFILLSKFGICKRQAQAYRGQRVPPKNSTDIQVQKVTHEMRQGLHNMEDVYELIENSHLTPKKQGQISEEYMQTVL
Source text: The thyroid-stimulating hormone receptor (TSHR) is a member of the 7 trans-membrane-spanning receptor (7TMR) family of cell surface receptors. TSHR-mediated hyperthyroidism is important in thyroid pathology. The development of small molecule antagonists of TSHR may lead to therapeutic approaches for TSHR-mediated hyperthyroidism caused by constitutively activating mutations or stimulating auto-antibodies associated with Graves' disease. Graves' disease is the leading cause of hyperthyroidism and is caused by autoantibodies that stimulate TSHR (TsAbs) causing thyroid growth and unregulated overproduction of thyroid hormones and existing treatments have liabilities (agranulocytosis). In addition, TSHRs are known to be expressed in multiple extrathyroidal tissues including bone, brain, kidney, testis, fat and cells of the immune system but the role of the TSHR in these tissues is not clear. Therefore, TSHR antagonists/inverse agonists could be used as probes of extrathyroidal TSHR function. Finally, TSHR inverse agonists, which are a subclass of antagonists that inhibit agonist-independent (or basal or constitutive) TSHR signaling, could be used to inhibit TSH-independent signaling in patients with recurrent or metastatic thyroid cancer who are receiving thyroid hormone to suppress TSH.
In collaboration between scientist from the NCGC and the NIDDK, a miniaturized HTRF high-throughput screen was developed. It's a cell based assay, where an anti cAMP antibody contains a fluorescent cryptate tag (excitation 337 nm; emission 620 nm) and the acceptor is cAMP-d2 (excitation 620 nm; emission 665 nm). When antibody and cAMP-d2 interact and are excited by a 337 nm light, a FRET occurs resulting in emission at 665 nm. The assay is competition between cAMP-d2 and cAMP (from the cell lysate). The homogeneous protocol allows for one step dispense after stimulation that is automation friendly. This is a hit validation assay using the primary screen format.
NIH Chemical Genomics Center [NCGC]
NIH Molecular Libraries Probe Centers Network [MLPCN]
Assay Provider: Marvin Gershengorn, NIDDK
1. 3ul of 200 TSHR freshly harvested cells/well are dispensed into a 1536 TC-treated white solid bottom plate.
2. Through pintool addition, 23nl of compounds and control in 100% DMSO are added to the plate.
3. Then 1ul of EC80 TSH (4nM final) is added to the plate.
4. Assay is incubated at 37 deg C for 2 hours.
5. 2ul of cAMP antibody diluted 1:20 in lysis buffer is added.
6. Immediately following, 2ul of d2 diluted 1:20 in HBSS is added seperately.
7. The assay is incubated for 30 minutes at ambient room temperature.
8. The result is obtained by using a ViewLux read-out with HTRF settings.
Potency means the concentration at half of the fitted maximal effect.

Row | SMILES | Potency
1 | Cc1nc2ccccc2c(=O)n1-c1cccc(C(F)(F)F)c1 | inactive
2 | CNc1cc(Cl)c2nonc2c1[N+](=O)[O-] | 4.78 µM (active)
3 | COC(=O)C1=C(c2ccc(-c3ccccc3)c(F)c2)C[C@@H]2CC[C@H]1N2C(=O)NCCc1ccccc1 | 6.01 µM (active)
4 | O=C(Nc1ccc(Oc2ccc(Cl)cc2)c(Cl)c1)c1cc(I)cc(I)c1O | 1.51 µM (active)
5 | O=C(C1CCN(c2nc3ccc(Br)cc3s2)CC1)N1CCC2(CC1)OCCO2 | 30.1 µM (active)
6 | CNc1ccc2oc(C[C@H]3O[C@@]4(CC[C@H]3C)O[C@H]([C@H](C)C(=O)c3ccc[nH]3)[C@H](C)C[C@H]4C)nc2c1C(=O)O | inactive
7 | Nc1ccc(C2(c3ccc(N)cc3)c3ccccc3-c3ccccc32)cc1 | 6.01 µM (active)
8 | COC(=O)C1=C(c2ccc(-c3ccccc3)c(F)c2)C[C@@H]2CC[C@H]1N2C(=O)NCc1ccco1 | 21.3 µM (active)
9 | COC(=O)C1=C(c2ccc(OCc3ccccc3)cc2)C[C@@H]2CC[C@H]1N2C(=O)NCc1cccc(OC)c1 | inactive
10 | COC(=O)C1=C(c2ccc(OC(F)(F)F)cc2)C[C@@H]2CC[C@H]1N2C(=O)N1CCC(C)CC1 | 30.1 µM (active)
11 | COC(=O)C1=C(c2ccc(-c3ccccc3)c(F)c2)C[C@@H]2CC[C@H]1N2C(=O)NCCCOC(C)C | 23.9 µM (active)
12 | Cc1ccc(-n2c(C)nc3ccccc3c2=O)c(C)c1 | inactive
13 | COC(=O)C1=C(c2ccc(-c3ccccc3)c(F)c2)C[C@@H]2CC[C@H]1N2C(=O)NCCOc1ccccc1 | 5.36 µM (active)
14 | N#CC(C#N)=NNc1ccc([N+](=O)[O-])cc1 | 2.69 µM (active)
15 | Oc1ccc(Cl)cc1Cc1cc(Cl)ccc1O | 30.1 µM (active)
16 | COC(=O)C1=C(c2ccc(-c3ccccc3)c(F)c2)C[C@@H]2CC[C@H]1N2C(=O)NC(C)C | 23.9 µM (active)
17 | COc1cc(N2C(=O)CC(=O)NC2=O)cc(OC)c1OC | inactive
18 | N#CC(C#N)=NNc1ccc(-n2ccc(C(F)(F)F)n2)cc1 | 2.39 µM (active)
19 | Cc1ccccc1-c1nc(CS(=O)CC(=O)N2CCC3(CC2)OCCO3)c(C)o1 (centres undefined) | inactive
20 | CCN(CC)S(=O)(=O)c1ccc(NN=C(C#N)C#N)cc1 | 6.01 µM (active)
21 | CC12CCC3C(CC=C4CC5(CCC43C)OCCO5)C1CCC2=O (centres undefined) | inactive
22 | COC(=O)C1=C(c2ccc(-c3ccccc3)c(F)c2)C[C@@H]2CC[C@H]1N2C(=O)NCC1CC1 | 23.9 µM (active)
23 | COc1cc(C(C)=O)ccc1OC(=O)N(C)c1ccccc1 | inactive
24 | O=C(Nc1ccc2ccccc2c1)c1nn(C23CC4CC(CC(C4)C2)C3)cc1Br | inactive
